# S1P2 agonist = activates the human S1P2 receptor; activation, % at 4.5 µM; S1P2-expressing cell line, agonist reporter read-out; hit rate 0.46% among 97,000; AID 729; in the data active = activation above about 16%;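 note: 0% = vehicle low control and 100% = maximal reference agonist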
# S1P2 antag = S1P2 (human) receptor antagonism. cell-based S1P2 antagonist assay, inhibition at 5 uM. hit rate 0.21% among 97,000. inhibition, % at 5 µM. AID 736; in the data active = inhibition above about 45%;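 note: CRE beta-lactamase reporter cells expressing human S1P2 stimulated with S1P; 0% = agonist at EC80 alone and 100% = agonist plus reference antagonist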
# CD11b adhes inh = blocks human CD11b/CD18 adhesion to fibrinogen | P05107+P11215 | K562 CD11b/CD18 adhesion to fibrinogen, ATPlite luminescence; Mn2+ added to activate the integrin | inhibition, % at 10 µM | hit rate 0.54% among 93,000 | AID 1497;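 active = primary inhibition of 50% or more at 10 µM, then 40% or more on retest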
# Target sequence (P05107 whole entry, looked up, other chains not shown): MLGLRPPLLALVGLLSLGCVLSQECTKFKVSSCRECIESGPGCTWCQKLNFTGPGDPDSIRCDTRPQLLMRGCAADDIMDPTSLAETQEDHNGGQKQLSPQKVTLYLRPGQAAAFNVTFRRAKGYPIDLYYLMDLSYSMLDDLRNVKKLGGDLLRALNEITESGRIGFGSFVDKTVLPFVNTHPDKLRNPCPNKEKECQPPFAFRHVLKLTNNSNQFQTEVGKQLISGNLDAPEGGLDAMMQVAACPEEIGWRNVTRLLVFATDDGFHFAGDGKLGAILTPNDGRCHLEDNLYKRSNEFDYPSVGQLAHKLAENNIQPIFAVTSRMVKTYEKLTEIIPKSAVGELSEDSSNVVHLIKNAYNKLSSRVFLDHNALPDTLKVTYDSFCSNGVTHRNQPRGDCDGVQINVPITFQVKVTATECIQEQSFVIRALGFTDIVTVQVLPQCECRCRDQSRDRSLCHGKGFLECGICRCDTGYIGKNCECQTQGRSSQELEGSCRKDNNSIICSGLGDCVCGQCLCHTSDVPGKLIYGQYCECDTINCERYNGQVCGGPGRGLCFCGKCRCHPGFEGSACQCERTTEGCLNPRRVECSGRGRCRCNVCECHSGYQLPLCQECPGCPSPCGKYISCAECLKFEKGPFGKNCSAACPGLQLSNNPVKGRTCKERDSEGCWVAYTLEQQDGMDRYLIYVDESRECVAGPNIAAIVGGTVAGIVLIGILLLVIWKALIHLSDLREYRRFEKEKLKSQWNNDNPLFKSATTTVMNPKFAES
# CD11b adhes enh = increases human CD11b/CD18 adhesion to fibrinogen; P05107+P11215; K562 CD11b/CD18 adhesion to fibrinogen, ATPlite luminescence; activation, % at 10 µM; hit rate 0.07% among 93,000; AID 1499;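 active = 10 µM primary screen giving 50% or more activity, confirmed by 40% or more on retest at that dose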
# GALR2 agonist = agonists of human galanin receptor 2 (GALR2); O43603; GALR2-expressing cells, agonist activation read-out; activation, % (concentration not given with the values); hit rate 0.48% among 140,000; AID 803; in the data active = activation above about 5%, passing the limit was not always enough;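 note: 0% = vehicle buffer wells and 100% = reference agonist at full effect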
# GALR2 blocker = blocks the human galanin receptor 2. O43603. GALR2-expressing cells, antagonist mode. inhibition, % at 4 µM. hit rate 0.39% among 140,000. AID 828; in the data active = inhibition above about 27%;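 note: cells stimulated with galanin 1-16 at roughly its EC80; 0% = agonist challenge control and 100% = basal control without agonist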
# * marks the source's active call; other numbers are inactive results; / = not tested or not shown. Sampled rows, rich in hits. Any-hit rate of the full collection: about 1.4%.
SMILES,S1P2 agonist,S1P2 antag,CD11b adhes inh,CD11b adhes enh,GALR2 agonist,GALR2 blocker
COc1cc(C(=O)N2CCN(c3ncnc4sc(C)c(C)c34)CC2)cc(OC)c1OC,-3,3,60*,-12,-2,6
Cc1cccc2cc(COC(=O)c3cccnc3)c(=O)[nH]c12,-5,5,1,-4,-2,-1
Cc1cc(C)c(S(=O)(=O)Nc2ccc(O)cc2)cc1C,65*,-7,9,0,0,-1
Cc1cc(C)n2c(Br)c(CSc3nc4ccccc4o3)nc2n1,17*,-37,10,-6,-1,-5
COc1ccccc1NS(=O)(=O)c1cc([N+](=O)[O-])ccc1N/N=C/c1c(C)[nH]c2ccccc12,-15,69*,6,4,-5,9
CCOc1ncccc1C(=O)OCC(=O)Nc1cc(C)ccc1C,21*,-1,/,/,-3,7
Cc1cccc(-n2c(N)c(-c3nc4ccccc4n3C)c3nc4ccccc4nc32)c1,/,/,/,/,0,11
COc1ccc2nc(SCc3nc(N)nc(Nc4ccccc4)n3)[nH]c2c1,17*,0,3,-5,0,1
O=C(CSc1nc2ccc([N+](=O)[O-])cc2[nH]1)NC1CCCCCC1,/,/,102*,-9,-1,-1
Cc1ccc(SCc2nnc(NC(=O)c3ccccc3)s2)cc1,-4,-2,4,9,1,13
O=c1c2c([nH]c3ccccc13)CCCCCC2,-3,3,-42,4,-1,4
CCOC(=O)CCS(=O)(=O)c1nc(-c2ccccc2)cc(C(F)(F)F)n1,0,-11,12,14,3,19
CCOC(=O)c1ccc(N2Cc3ccccc3C2=N)cc1,-3,-27,24,-1,-2,6
N#Cc1c(N)n(CCCN2CCOCC2)c2nc3ccccc3nc12,0,13,-1,-4,4,1
CCOc1ccc(-c2nc(-c3ccncc3)no2)cc1OCC,0,-15,-28,1,-2,-2
COc1cc2c(cc1OC)C1=C(C#N)CN(CC(=O)O)CN1CC2,23*,-28,-8,6,-1,-8
O=C(NCc1ccccn1)c1nnc(Cc2ccc(Cl)cc2)o1,/,/,/,/,-1,6
O=C(CSc1nc2ccc([N+](=O)[O-])cc2[nH]1)NC1CCCCC1,-2,34,-7,-3,-1,1
C/C(Cl)=C/CN1C(=O)C2C3C=CC(C3)C2C1=O (stereo not drawn),-3,8,-6,-1,-1,10
CCc1nc(SCc2cccnc2)c2c(=O)n(C)c(=O)n(C)c2n1,17*,-40,-56,-2,-1,-2
COc1ccc([C@H]2[C@H](C(=O)C(C)(C)C)N3N=Cc4ccccc4C3[C@]23N=C(c2ccccc2)OC3=O)cc1OC (stereo partly drawn),2,-17,-3,91*,0,-10
O=C(Nc1ccc(N2CCOCC2)cc1)Nc1ccc2nc(-c3ccco3)c(-c3ccco3)nc2c1,0,-8,/,/,0,32*
Cn1c2ccc(Cl)cc2c2nc3ccccc3nc21,24*,-53,0,-2,-1,1
N#C/C(=C/c1ccc(-c2ccc(S(N)(=O)=O)cc2)o1)C(=O)Nc1ccccc1,/,/,/,/,0,-3
Nc1nc(Br)c2c(F)cccc2c1-c1ccc(F)cc1,22*,-12,/,/,7,5
SMILES,S1P2 agonist,S1P2 antag,CD11b adhes inh,CD11b adhes enh,GALR2 agonist,GALR2 blocker
CCCCCn1c(N)c(-c2nc3ccccc3s2)c2c([N+](=O)[O-])nn(C)c(=O)c21,-7,14,96,-8,-2,3
CCCCNS(=O)(=O)c1ccc2nc(SCC(=O)Nc3sccc3C#N)[nH]c2c1,-6,-6,102*,-8,0,-6
CCOC(=O)C1C(=O)CC(C)(O)C(C(=O)OCC)C1c1ccccc1 (stereo not drawn),-5,108*,/,/,-2,12
Cc1ccccc1OCCn1cc(/C=C(\C#N)C(=O)NCc2ccco2)c2ccccc21,/,/,-22,-5,1,-5
CNc1nc(Nc2ccc(Br)cc2)nc(N)c1[N+](=O)[O-],/,/,/,/,5.3*,7
O=C(Nc1ccccc1)c1ccccc1NC(=O)C1CCCCC1,-7,2,/,/,-3,2
COc1cc2c(cc1OC)CN(C(=O)CC1CC3CCC1C3)CC2 (stereo not drawn),-3,11,-11,0,0,-9
COc1ccc(/C=C(\C#N)C(=O)NCc2cccs2)cc1OC,/,/,/,/,-2,10
COc1cccc(NC(=O)C2CCCN2C(=O)Nc2cccc(F)c2)c1 (stereo not drawn),-13,31,/,/,-4,-5
NS(=O)(=O)c1ccc(N2N=C(c3ccccc3)CC2c2cccc(F)c2)cc1 (stereo not drawn),/,/,/,/,5.9*,-11

# From PubChem BioAssay
